Out of some 69,000 compounds screened, about 8,600 (12%) showed an effect of 50% or more. For the sample, strong results were picked, then their nearest neighbours and some compounds at random.

The experiment has as its system Plasmodium berghei. The experiment in a line: Screen against P. berghei liver stage (PbLuc), transformed with Luciferase, at 10uM. As to conditions: tested at 10 uM. The experiment is classed as functional, HepG2.
For `c1cc(CN2CCC3(CC2)COC(COCC2CC2)C3)ccn1` (stereo not given), the INHIBITION is 1.9%.

`CN(Cc1nc(Cc2ccccc2F)no1)CC1Cc2ccccc2O1` (stereo not given): the INHIBITION came to 52%. To `CN(Cc1nccn1C)S(=O)(=O)N1CCCC1c1ccco1` (stereo not given) belongs 15.7%; to `NC(=O)C1(c2cnccn2)CCCN1Cc1ccc(Cl)cc1` (stereo not given), -7.79%; to `O=C(NC1CC1)N1CC[C@@H](O)[C@@H]1Cc1ccccc1`, -23.3%. To `Cc1cnc(CCN(C)C(=O)c2cccc(C)c2O)s1` belongs 58.8%; to `CC(C)N1CC(C(=O)NCc2cccnc2-n2cccn2)CC1=O` (stereo not given), 6.2475%; to `CN(Cc1cn2c(n1)CN(C(=O)c1ccc[nH]1)CC2)Cc1ccco1`, 7.31%. Take `CC(C)n1ccnc1C1CCCN(c2ccncc2F)C1` (stereo not given): the INHIBITION was determined as 32.1%. In the case of `Cc1cc(CN2CCC(CNC(=O)CN3CCCCCC3)C2)[nH]n1` (stereo not given) it was 10.7%; in that of `O=C(COC1CCCC1)N1C[C@@H]2COC[C@]2(COc2cccnc2)C1`, 40.3%; in that of `O=c1[nH]c(COc2ccccc2Cl)nc2c1CCNC2`, 2.15%. In the case of `Cc1ccc(-n2cc(C(=O)N3CCCC(n4cccn4)C3)nn2)cc1` (stereo not given), the INHIBITION came to -2.19%. As for `Cc1nc(CN2CCCC(NCCCc3ccccc3)C2)no1` (stereo not given), the INHIBITION is -7.31%. To `Clc1cccc(CNC2CCN(CCc3ccncc3)CC2)c1` belongs 52.9%. To `COCCNC(=O)C1CN(Cc2csc(C)n2)Cc2ccnn2C1` (stereo not given) belongs 62.5%; to `CN1CC(=O)N(c2cccnc2)CC12CCN(C(=O)c1cccn1C)C2` (stereo not given), -46.8%. Turning to `CCN(C(=O)CN1CCn2c(C)nnc2C1)C1=CCCCC1`, the INHIBITION turned out to be -6.46%.

Take `O=C(CCNC(=O)C1CCCC1)NCc1ccccc1Cn1ccnc1`: the INHIBITION is 7.27%. To `CSc1ccc(CN(C)C(=O)c2cc3c([nH]c2=O)CCCC3=O)cc1` belongs 7.99%; to `C[C@]1(O)CCN(Cc2ncccc2F)C[C@@H]1Oc1cccc(F)c1`, -4.51%; to `CC(C)(C)c1ncc(CNc2ccccc2SCCC(N)=O)s1`, 83.4%.

`O=C1N(Cc2ccncc2)CCC12CCCN(c1ncc(F)cn1)C2` (stereo not given): the INHIBITION is given as 39.5%. Take `O=C(CCc1ccc(Cl)cc1)N[C@@H]1CC[C@@H](O)[C@@H]1O`: the INHIBITION came to 45.75%.

`COc1nccc(N2CC[C@@H](N3CCCCCC3)[C@H](O)C2)c1C#N`: the INHIBITION was 42.1%. In the case of `CC1(C)OCC(CNC(=O)c2cnn(-c3cccc(Cl)c3Cl)c2N)O1` (stereo not given) it was -101%. In the case of `CCN1C(=O)[C@H]2CN(CC(C)C)C[C@H]2C12CCN(S(C)(=O)=O)CC2` it was 20.1%. As for `Oc1nc(N2CCOCC2)nc2c1CCN(Cc1ccccc1)CC2`, the INHIBITION was 35.2%. To `c1csc(CN2CC3(CCN(Cc4ccsc4)C3)C2)n1` belongs 0.542%; to `CC(C(=O)NCc1ccnc(N2CCCC2)c1)n1cccn1` (stereo not given), 13.275%.

As to `O=C(c1cscn1)N1CCC2(CC1)CN(c1ccccn1)CCO2`, the INHIBITION is 34.6%. To `CC1N(C)C(=O)COC12CCN(C(=O)CCc1ccccc1)CC2` (stereo not given) belongs 6.83%; to `c1ccc(-c2cc(CN3CCC(c4ccn[nH]4)CC3)on2)cc1`, 73.5%; to `CC1CCCCN1C(=O)c1n[nH]c(=O)c2ccccc12` (stereo not given), 60.2%. To `CN(CCCNC(=O)c1ccccc1F)CC(F)(F)F` belongs 52.3%; to `Cc1nc(CN2CCN(C(=O)c3ccc(=O)n(C)c3)CC2)cs1`, -15.9%; to `Cc1cnc(CCN(C)C(=O)c2cccc(N(C)C)c2)s1`, 33.7%. To `COc1ccc(C(=O)N(C)Cc2nnc3ccccn23)cc1` belongs -35.7%.

`O=C1CCC(CCC(=O)N2CCCC2c2nccs2)=NN1` (stereo not given): the INHIBITION is recorded as 27.6%.

With `CC(=O)Nc1cc(C2CC2)nn1-c1nc(C)c(C)c(=O)[nH]1`, the INHIBITION is listed as 72.4%.

Turning to `CN(C)C(=O)c1cccn1-c1ccc2c(c1)OCCO2`, the INHIBITION is recorded as 9.16%. To `COC(=O)c1ccc(C(=O)N2CCc3c(ncn3C3CC3)C2)cc1` belongs -36.95%; to `Cc1noc2nc(C3CCN(CC4=CCCOC4)CC3)cc(C(F)F)c12`, 39.8%. To `c1cnc(N2C[C@H]3CCN(c4cccnc4)C[C@H]3C2)nc1` belongs -0.113%; to `CNC(=O)CN1CCCC12CCN(Cc1c[nH]cn1)CC2`, 19.5%. In the case of `O=C(Nc1cccnc1)NC1CCN(c2ccccc2OC(F)F)C1` (stereo not given) it was 56.6%. With `CN1CCC(N2CC[C@H](c3nc4ccc(C(F)(F)F)cc4[nH]3)C2)CC1`, the INHIBITION is given as 24.3%. To `Cc1ncc(-c2ccnc(N3CCCCC3)n2)c(=O)[nH]1` belongs 28.6%; to `CCc1ccc(NC(=O)Nc2c(O)oc3ccccc3c2=O)cc1`, -11.4%; to `C[C@]1(O)CN(Cc2cccc(C(=O)O)c2)CC[C@@H]1Oc1cccc(F)c1`, 17.4%.

For the compound `O=C(c1ccc2c(c1)OCCCO2)N1CCCC(n2ccnc2)C1` (stereo not given), the INHIBITION is 42%.

As to `CSCCCN1CCCC1c1noc(C(C)C)n1` (stereo not given), the INHIBITION came to 1.18%. To `CCOCCCC(=O)NCc1cn2cc(Br)ccc2n1` belongs 11.1%; to `O=C1CC(N(C(=O)CCc2cc(F)ccc2F)C2CC2)C(=O)N1` (stereo not given), 22.2%; to `CCNC(=O)CCc1c(C)nc2cc(O)nn2c1C`, 55.9%. To `CN1CCN(C(=O)CCCc2ccccc2)CC(O)(Cn2cccn2)C1` (stereo not given) belongs 26.65%; to `CC(NC(=O)NCCNc1ccccn1)c1cccs1` (stereo not given), 19.6%; to `Cc1nc(C)c(C(=O)NCCOc2ccc(C(F)(F)F)cn2)o1`, 64.4%. As to `COCCN1CC(O)CN(C(=O)c2cccc(C(F)(F)F)c2)CC1=O` (stereo not given), the INHIBITION is on record as 13.1%.

As for `Cc1cc(CN2CCN(C(=O)NCc3ccc(C)s3)CC2)no1`, the INHIBITION is 18.6%. In the case of `Cc1ncoc1C(=O)N1C[C@H]2CCC[C@@]2(COCc2cccnc2)C1` it was 60.1%; in that of `CC(C1CCN(Cc2cnc(-c3cccs3)nc2)CC1)N(C)C` (stereo not given), 18.8%. In the case of `NC(=O)c1cc(C2CCCN(CCc3ccc4c(c3)CCO4)C2)n[nH]1` (stereo not given) it was 74.3%; in that of `CCCc1cncnc1N1CCC(NCc2ccncc2)CC1`, 49.1%. To `COc1nn(C)c2c1CCCN(C(=O)c1ccc3c(c1)OCO3)C2` belongs 20.9%. For `CC(C)CNC(=O)c1nc2c(s1)CCN(C(=O)c1cccnc1)CC2`, the INHIBITION was -47.5%. To `CC(=O)Nc1ncc(S(=O)(=O)Nc2ccc3c(c2)OCCO3)s1` belongs 81.4%; to `Cc1noc(C)c1CNCC1CNc2ccnn2C1` (stereo not given), 39.3%. To `CN(C)Cc1nc(C2(NC(=O)Nc3ccccc3)CCCC2)no1` belongs -20.1%; to `NC(=O)C1CCCN(C(=O)c2cccc(OCc3cscn3)c2)C1` (stereo not given), 24.05%; to `COc1ncccc1C(=O)N1CC(c2nc(-c3ccccn3)no2)C1`, 33.5%. To `CN1CCN(C[C@@H]2OC[C@H]3CN(CCc4ccccc4)CC[C@H]32)CC1` belongs -40%; to `CCn1[nH]c(C)c2c(C(F)(F)F)cc(=O)nc1-2`, 31.7%; to `CCCC(O)CN1CC(C)(C)CN(C(=O)CCc2ccccc2)CC1=O` (stereo not given), 20%. Take `O=C(c1ccsc1)N1CCO[C@@H]2CN(Cc3cccs3)C[C@@H]2C1`: the INHIBITION came out at -2.46%.

Regarding `CCc1c(C(=O)N2CCCC(N(C)C)C2)cnn1C(C)(C)C` (stereo not given), the INHIBITION is listed as 5.7%. Take `COCc1noc(-c2ccc(N(C)Cc3ccc(C)o3)nc2)n1`: the INHIBITION was -26.7%. To `CCN1C[C@@H]2CN(C(=O)NCc3ccccc3)CCC[C@]2(C(=O)O)C1` belongs 31.4%. In the case of `Cc1ncsc1CN1C[C@H](C(=O)NC2CCCC2)[C@@H]2CCO[C@@H]2C1`, the INHIBITION stood at 52%.

For `CC(C)(C)NC(=O)Cn1c(=O)n(Cc2ccco2)c2ncccc21`, the INHIBITION stood at 61.9%.

Consider `CCn1cc2c(n1)C(COCC1CC1)CN(c1ccc(C)nn1)C2` (stereo not given), for which the INHIBITION is reported as 41%.

`CN(Cc1cnc(N)nc1)CC1CCCN(CCc2ccc(Cl)cc2)C1` (stereo not given): the INHIBITION is -7.94%. `Cc1cccc(OCCCNC(=O)Cn2ccc(C)cc2=O)c1`: the INHIBITION is on record as -12.9%.

Turning to `COc1ccc(F)c(CN2CCCC(O)(CNCC(C)(C)C)C2=O)c1` (stereo not given), the INHIBITION is given as 71.7%.

For the compound `O=C(c1cnc(-c2ccccn2)s1)N1CCCC1Cn1cccn1` (stereo not given), the INHIBITION is recorded as -9.19%.

Regarding `COc1ccc(C2(C(=O)NC3CCc4nccn4C3)CCCC2)cc1` (stereo not given), the INHIBITION came out at 24.3%.

Take `Cc1cc(S(=O)(=O)NCC(O)c2sccc2C)ccc1F` (stereo not given): the INHIBITION is listed as 13.9%. In the case of `O=S(=O)(C1CC1)N1C[C@H]2CCC[C@@]2(COc2ccccn2)C1` it was 0.79%; in that of `Cc1noc(C)c1-c1ccc(C2CCCN2C(=O)c2cccnn2)nc1` (stereo not given), 31.6%. In the case of `CS(=O)(=O)N1CCCn2nc(CNc3cc(C#N)ccn3)cc2C1` it was 23%; in that of `Cc1n[nH]c(C2CN(Cc3nnc(C4CCC4)o3)CCO2)n1` (stereo not given), 0.914%.

Consider `COc1ccccc1-n1cc(C(=O)NCCn2nc(C)nc2C)cn1`, for which the INHIBITION worked out at 32.8%.

With `Cc1cnnn1Cc1ncn2c1CN(Cc1cccs1)CCC2`, the INHIBITION worked out at 15.9%. In the case of `O=C1NCc2ccccc2CC12CCCN(Cc1ccsc1)C2` (stereo not given) it was 14.3%; in that of `CC(C)c1ncc2c(n1)CN(Cc1nc(-c3cccs3)no1)CC2`, 65.1%; in that of `O=C1N(Cc2cccc(F)c2F)CCCC1(O)CNCc1ccccc1` (stereo not given), 40.4%. For the compound `CC(C)c1ccc(CC2(C)Cc3cc(CC(=O)O)ccc3O2)cc1` (stereo not given), the INHIBITION is 20.85%. To `CCOc1ccnc(NCc2nc(C)cc(=O)[nH]2)n1` belongs 27.8%; to `CC(C)C1=NOC2(CCN(C(=O)C3CCCC3)CC2)C1`, 20.9%.

`Cc1nn(C)c(C)c1C1CCCN1C(=O)c1cnccn1` (stereo not given): the INHIBITION is reported as 2.97%. As to `CN(C)S(=O)(=O)NCC(Cc1cccc(F)c1)N1CCNC1=O` (stereo not given), the INHIBITION was found to be -15.3%.

For `Cc1ccoc1C(=O)NC1CCN(Cc2ccccc2F)CC1`, the INHIBITION is reported as 44.1%. In the case of `CC(=O)CSc1nc2c(cnn2CCO)c(=O)[nH]1` it was -8.41%; in that of `NC(=O)Nc1ccc(C(=O)NCCn2cccc2)cc1`, 57.1%; in that of `COC(=O)CC1CCN(C(=O)c2ccc(-n3nnnc3C)cc2)CC1`, 27%. In the case of `Cc1cc(-c2nn(C)c(Cl)c2CN2CC[C@H](CO)[C@@H](O)C2)no1`, the INHIBITION worked out at 36.7%. For `CS(=O)(=O)Cc1ccc(Cl)cc1NCc1ccccc1F`, the INHIBITION worked out at 38%. For `CC(C)n1ccnc1C1CCCN(c2ccnc3ccccc23)C1` (stereo not given), the INHIBITION is listed as 71.3%. For `CC(C)c1ccc(/C=C/CC(=O)NC2CCN(C(N)=O)CC2)cc1`, the INHIBITION is given as 83.5%. With `c1cncc(C2COC3(CCN(Cc4cccs4)CC3)C2)c1` (stereo not given), the INHIBITION is 0.618%.

The record behind these values is ChEMBL document CHEMBL4513216, “Probing the Open Global Health Chemical Diversity Library for Multistage-Active Starting Points for Next-Generation Antimalarials” (ACS Infect Dis, 2020).
